Measured values taken from PubChem BioAssay (Tox21).
Values joined by “and” are separate entries in the source; they are usually repeats but may differ in a detail not shown here. Identical values can stand only once. Results filed as inconclusive are left out. Where a call stands in place of a potency, no number is given. Where a structure was tested more than once in an assay, its records may differ in their call. Active and inactive are the calls of the source. Unless noted, the call rests on the fitted dose curve.

Test system: not listed separately
Test: Nuclear factor erythroid 2-related factor 2/antioxidant responsive element (Nrf2/ARE) small molecule agonists: luciferase reporter gene qHTS assay in human keratinocytes (AID 1919969); further: nearly all actives have a fitted effect of over 35% in size; further: potency means the concentration at half of the fitted maximal effect
Settings: KeratinoSens HaCaT ARE-luciferase, luminescence, 24 h; series mostly up to 92.4 µM; activity, positive = activation: at the top concentration

| Compound | Potency | activity, positive = activation |
| --- | --- | --- |
| CC(C)c1ccc(OP(=O)(Oc2ccc(C(C)C)cc2)Oc2ccc(C(C)C)cc2)cc1 | 61.6 µM (active) and inactive and 30.6 µM (active) |  |
| Clc1cccc(Cl)c1 |  | -5.56% (inactive) |
| ClC(Cl)c1ccccc1 | inactive |  |
| O=P(OCC(Br)CBr)(OCC(Br)CBr)OCC(Br)CBr (stereo not drawn) | inactive |  |
| Clc1cccc(C(Cl)(Cl)Cl)n1 | inactive |  |
| COP(=O)(NC(C)=O)SC (stereo not drawn) | inactive |  |
| COP(=O)(OC)OC | 61.6 µM (active) and inactive |  |
| CCOP(=S)(OCC)Oc1nc(Cl)c(Cl)cc1Cl | 27.4 µM (active) and 61.1 µM (active) |  |
| CCN(CC)C(=O)/C(Cl)=C(\C)OP(=O)(OC)OC |  | -0.207% (inactive) |
| CCCCCCCCCCCCCCCl |  | -1.5% (inactive) |
| c1ccc(C2CO2)cc1 (stereo not drawn) | inactive |  |
| ClCCOCCCl | inactive |  |
| CN=C=O |  | -3.92% (inactive) |
| CC(O)CCO (stereo not drawn) | inactive |  |
| CCOP(=S)(OCC)Oc1ccc([N+](=O)[O-])cc1 | inactive |  |
| C=CC(Cl)CCl (stereo not drawn) | inactive |  |
| CN(CCCC(=O)c1cccnc1)N=O |  | -5.8% (inactive) |
| Nc1ccc(Cl)cc1N | 31.9 µM (active) and 19.3 µM (active) |  |
| Cc1ccc(N)c(C)c1 | inactive |  |
| N#CCCCCC#N | inactive |  |
| C[C@H]1O[C@H](OC2[C@@H](O)[C@@H](O)C(O)[C@H](O)[C@H]2O)[C@@H](N)C[C@@H]1N=C(N)C(=O)O (stereo partly drawn) |  | -0.652% (inactive) |
| CCC(C)c1ccc(O)cc1 (stereo not drawn) | inactive |  |
| CCCCC(CC)C(=O)Cl (stereo not drawn) | inactive |  |
| O=C(CCl)c1ccc(Cl)cc1Cl | 60.8 µM (active) and 11.9 µM (active) |  |
| O=P(Oc1ccccc1)(Oc1ccccc1)Oc1ccccc1 | 60.8 µM (active) and inactive |  |
| CCCCCCCCCCCCn1cc[n+](C)c1 | inactive |  |
| Nc1cccc2ccccc12 | inactive and 61.1 µM (active) |  |
| Cc1[nH]c(=O)n(C(C)(C)C)c(=O)c1Cl | inactive |  |
| CCCCCC[n+]1ccccc1 | 69.2 µM (active) and 69 µM (active) and inactive |  |
| CC(C)CCCCCCOC(=O)c1ccccc1C(=O)OCCCCCCC(C)C | inactive |  |

Target: Gonadotropin-releasing hormone receptor (Homo sapiens) (UniProt P30968)
Test: Human gonadotropin-releasing hormone receptor (GnRHR) small molecule agonists, calcium flux assay in GnRHR-HEK293 cells (AID 1920063); further: nearly all actives have a fitted effect of over 35% in size
Settings: calcium flux fluorescence, agonist mode; series mostly up to 57.6 µM; activity change: at the top concentration
In short: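 Fluorescence kinetics (480 nm excitation, 540 nm emission; 3 min, 1 s steps) report calcium mobilisation in human GnRHR-HEK293 cells in agonist mode. Dye incubation: 1 h, 37 C.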

Sequence of Gonadotropin-releasing hormone receptor (Homo sapiens) (P30968 whole entry, looked up): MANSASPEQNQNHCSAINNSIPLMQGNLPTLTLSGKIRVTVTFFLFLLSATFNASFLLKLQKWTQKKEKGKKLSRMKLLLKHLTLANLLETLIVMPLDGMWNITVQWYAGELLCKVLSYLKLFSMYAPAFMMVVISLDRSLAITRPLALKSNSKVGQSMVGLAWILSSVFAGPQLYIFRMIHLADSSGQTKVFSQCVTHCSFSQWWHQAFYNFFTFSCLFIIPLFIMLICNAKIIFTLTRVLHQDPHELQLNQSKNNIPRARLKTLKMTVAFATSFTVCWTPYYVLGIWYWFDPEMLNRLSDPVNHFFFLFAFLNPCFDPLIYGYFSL

| Compound | Potency | activity change |
| --- | --- | --- |
| CC(C)c1ccc(OP(=O)(Oc2ccc(C(C)C)cc2)Oc2ccc(C(C)C)cc2)cc1 | inactive |  |
| Clc1cccc(Cl)c1 | inactive |  |
| ClC(Cl)c1ccccc1 | inactive |  |
| O=P(OCC(Br)CBr)(OCC(Br)CBr)OCC(Br)CBr (stereo not drawn) | inactive |  |
| Clc1cccc(C(Cl)(Cl)Cl)n1 | inactive |  |
| CC(C)N1C(=O)c2ccccc2NS1(=O)=O | inactive |  |
| CCCCn1cc[n+](C)c1 | inactive |  |
| CCOP(=S)(OCC)Oc1nc(Cl)c(Cl)cc1Cl | inactive |  |
| CCN(CC)C(=O)/C(Cl)=C(\C)OP(=O)(OC)OC | inactive |  |
| CCCCCCCCCCCCCCCl |  | 2.03% (inactive) |
| O=C(NC(=O)c1ccccc1Cl)Nc1ccc(OC(F)(F)F)cc1 |  | -1.11% (inactive) |
| c1ccc(C2CO2)cc1 (stereo not drawn) | inactive |  |
| ClCCOCCCl | inactive |  |
| Oc1cccc2cccnc12 | inactive |  |
| CC(O)CCO (stereo not drawn) | inactive |  |
| CCCCON=O |  | 0.909% (inactive) |
| CCOP(=S)(OCC)Oc1ccc([N+](=O)[O-])cc1 | inactive |  |

| Compound | Potency | activity change |
| --- | --- | --- |
| C=CC(Cl)CCl (stereo not drawn) | inactive |  |
| CN(CCCC(=O)c1cccnc1)N=O |  | -0.0976% (inactive) |
| CN(C)c1ccc(N=O)cc1 | inactive |  |
| Cc1ccc(N)c(C)c1 | inactive |  |
| N#CCCCCC#N | inactive |  |
| C[C@H]1O[C@H](OC2[C@@H](O)[C@@H](O)C(O)[C@H](O)[C@H]2O)[C@@H](N)C[C@@H]1N=C(N)C(=O)O (stereo partly drawn) |  | 0.158% (inactive) |
| CCC(C)c1ccc(O)cc1 (stereo not drawn) | inactive |  |
| CCCCC(CC)C(=O)Cl (stereo not drawn) | inactive |  |
| O=C(CCl)c1ccc(Cl)cc1Cl | inactive |  |
| O=c1[nH]c2ccccc2n1C1CCN(CCCC(c2ccc(F)cc2)c2ccc(F)cc2)CC1 | inactive |  |
| O=P(Oc1ccccc1)(Oc1ccccc1)Oc1ccccc1 | inactive |  |
| Nc1cccc2ccccc12 | inactive |  |
| Cc1[nH]c(=O)n(C(C)(C)C)c(=O)c1Cl | inactive |  |
| CCCCCC[n+]1ccccc1 | inactive |  |
| NN=C(N)N | inactive |  |
| O=c1[nH]c2ccccc2c(=O)o1 | inactive |  |
| CC(C)CCCCCCOC(=O)c1ccccc1C(=O)OCCCCCCC(C)C | inactive |  |

Target: KiSS-1 receptor (Homo sapiens) (UniProt Q969F8)
Test: Human kisspeptin (KISS1R) small molecule agonists, calcium flux assay in KISS1R-HEK293 cells (AID 1920064; active means well fitted activation curve with a large enough effect in the repeat runs)
Settings: KISS1R-HEK293, calcium flux fluorescence, agonist; series mostly up to 76.8 µM; activation: at the top concentration
In short: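 Measures KISS1R agonism through calcium-sensitive dye fluorescence in stably transfected HEK293 cells, read for 3 min after pin-tool compound delivery; 15-point titrations in triplicate.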

Sequence of KiSS-1 receptor (Homo sapiens) (Q969F8 whole entry, looked up): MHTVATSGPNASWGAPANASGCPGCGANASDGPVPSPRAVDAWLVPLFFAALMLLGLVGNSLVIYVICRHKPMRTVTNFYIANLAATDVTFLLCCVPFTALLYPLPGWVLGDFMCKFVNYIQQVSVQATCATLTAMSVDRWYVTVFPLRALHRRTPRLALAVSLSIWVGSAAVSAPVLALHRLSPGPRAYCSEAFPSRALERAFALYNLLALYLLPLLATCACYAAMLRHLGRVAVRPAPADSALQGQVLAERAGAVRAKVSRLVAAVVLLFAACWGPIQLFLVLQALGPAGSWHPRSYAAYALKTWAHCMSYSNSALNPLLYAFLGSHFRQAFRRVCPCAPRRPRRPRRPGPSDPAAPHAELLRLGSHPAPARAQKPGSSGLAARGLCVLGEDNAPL

| Compound | Potency | activation |
| --- | --- | --- |
| CC(C)c1ccc(OP(=O)(Oc2ccc(C(C)C)cc2)Oc2ccc(C(C)C)cc2)cc1 | inactive |  |
| Clc1cccc(Cl)c1 | inactive |  |
| ClC(Cl)c1ccccc1 | inactive |  |
| O=P(OCC(Br)CBr)(OCC(Br)CBr)OCC(Br)CBr (stereo not drawn) | inactive |  |
| Clc1cccc(C(Cl)(Cl)Cl)n1 | inactive |  |
| COP(=O)(NC(C)=O)SC (stereo not drawn) | inactive |  |
| CC(C)N1C(=O)c2ccccc2NS1(=O)=O | inactive |  |
| CCCCn1cc[n+](C)c1 | inactive |  |
| CCOP(=S)(OCC)Oc1nc(Cl)c(Cl)cc1Cl | inactive |  |
| CCN(CC)C(=O)/C(Cl)=C(\C)OP(=O)(OC)OC | inactive |  |
| CCCCCCCCCCCCCCCl |  | 2.86% (inactive) |
| O=C(NC(=O)c1ccccc1Cl)Nc1ccc(OC(F)(F)F)cc1 |  | -1.91% (inactive) |
| ClCCOCCCl | inactive |  |
| Oc1cccc2cccnc12 | inactive |  |
| CN=C=O |  | 12.1% (inactive) |
| CC(O)CCO (stereo not drawn) | inactive |  |
| CCCCON=O |  | 7.16% (inactive) |

| Compound | Potency | activation |
| --- | --- | --- |
| CCOP(=S)(OCC)Oc1ccc([N+](=O)[O-])cc1 | inactive |  |
| C=CC(Cl)CCl (stereo not drawn) | inactive |  |
| CN(CCCC(=O)c1cccnc1)N=O |  | -0.334% (inactive) |
| Nc1ccc(Cl)cc1N |  | -1.75% (inactive) |
| CN(C)c1ccc(N=O)cc1 | inactive |  |
| Cc1ccc(N)c(C)c1 | inactive |  |
| N#CCCCCC#N | inactive |  |
| CCC(C)c1ccc(O)cc1 (stereo not drawn) | inactive |  |
| CCCCC(CC)C(=O)Cl (stereo not drawn) | inactive |  |
| O=C(CCl)c1ccc(Cl)cc1Cl | inactive |  |
| O=P(Oc1ccccc1)(Oc1ccccc1)Oc1ccccc1 | inactive |  |
| CCCCCCCCCCCCn1cc[n+](C)c1 | inactive |  |
| Nc1cccc2ccccc12 | inactive |  |
| Cc1[nH]c(=O)n(C(C)(C)C)c(=O)c1Cl | inactive |  |
| CCCCCC[n+]1ccccc1 | inactive |  |
| NN=C(N)N | inactive |  |
| CC(C)CCCCCCOC(=O)c1ccccc1C(=O)OCCCCCCC(C)C | inactive |  |
